CYP2C9 act = CYP2C9 (human) activation; activation factor at 5 µM; P11712; recombinant CYP2C9, luciferin-H conversion, luminescence; active compounds read high; factor 1 = untreated enzyme, 0 = blocked; 1.4% of 96,000 active;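 active = activation factor of 2 or more for CYP2C9 at a 5 µM dose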;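 note: 0 = sulfaphenazole-blocked wells and 1 = vehicle-only wells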
Target sequence (P11712 whole entry, looked up): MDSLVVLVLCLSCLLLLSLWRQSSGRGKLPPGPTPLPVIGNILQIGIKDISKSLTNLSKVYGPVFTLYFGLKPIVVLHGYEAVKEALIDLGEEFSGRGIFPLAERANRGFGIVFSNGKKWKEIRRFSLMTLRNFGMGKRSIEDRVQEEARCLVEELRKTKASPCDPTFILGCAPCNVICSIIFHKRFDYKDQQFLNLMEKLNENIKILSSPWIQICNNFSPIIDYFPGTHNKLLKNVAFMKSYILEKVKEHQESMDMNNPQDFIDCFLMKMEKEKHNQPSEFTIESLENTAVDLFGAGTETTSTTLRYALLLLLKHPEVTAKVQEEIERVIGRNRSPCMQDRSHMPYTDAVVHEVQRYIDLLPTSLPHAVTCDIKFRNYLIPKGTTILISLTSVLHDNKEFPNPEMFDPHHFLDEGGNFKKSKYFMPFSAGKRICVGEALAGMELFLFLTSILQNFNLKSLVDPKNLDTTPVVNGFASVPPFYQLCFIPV
PostGolgi yeast = growth inhibition of a yeast mutant, post-Golgi transport screen; AID 739; post-Golgi transport phenotypic cell assay; 0.9% of 98,000 active; inhibition, % at 10 µM;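 note: yeast cells grown in 1536-well plates; yeast grown about 18 h at 30C before absorbance read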
PostGolgi ctrl = growth of the yeast control strain, post-Golgi counter-screen. efflux-deficient yeast background strain, growth absorbance A615, 16 h. inhibition, % at 10 µM. 5% of 98,000 active. AID 738
CYP2C19 inhib = human CYP2C19 inhibition; 21% of 96,000 active; P33261; inhibition, % at 5 µM; CYP2C19 Supersomes, luciferin-H EGE luminescence, 30 min;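 active = CYP2C19 inhibition above a set limit at 5 µM in the primary screen, cut at about 50% in these data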;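 note: plate controls were negative control wells for no effect and 2.5 mM tranylcypromine positive control for full effect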
CYP2C9 inhib = inhibitors of human CYP2C9 | P11712 | CYP2C9 Supersomes, luciferin-H conversion, luminescence | inhibition, % at 5 µM | 20% of 96,000 active;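 active = blocking of liver enzyme CYP2C9 beyond about 50% at 5 µM, limit read from the data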
CYP2C19 activ = cytochrome P450 2C19 (human) activation; activation factor at 5 µM; recombinant CYP2C19, luciferin-H EGE luminescence; active compounds read high; 0 = fully inhibited enzyme, 1 = untreated enzyme; AID 1025; 96,000 tested, under 10 active; P33261;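 active = activation factor of at least 2 at 5 µM in the primary screen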;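 note: 0 = wells with 2.5 mM tranylcypromine and 1 = vehicle-only wells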
An asterisk follows results filed as active; . = no result given. Sampled rows, rich in hits. Any-hit rate of the full collection: about 32%. Cut-off read from the data, not from the text of the source, unless noted: active = inhibition above about 30%; inactive = the rest.

SMILES | CYP2C9 act | PostGolgi yeast | PostGolgi ctrl | CYP2C19 inhib | CYP2C9 inhib | CYP2C19 activ
COc1cc(C(=O)Sc2ccc(C)cc2)cc(OC)c1OC | 0.9 | 15.4 | 45.3* | 18.6 | 6.9 | 0.8
CCN1C(=O)c2cccc3c(S(=O)(=O)Nc4c(C)n(C)n(-c5ccccc5)c4=O)ccc1c23 | 0.4 | -11.6 | 2.2 | 0.5 | 57.5* | 1
O=C(O)CN1C(=O)SC(Nc2ccccc2C(=O)O)C1=O (configuration not stated) | 1.1 | 1.2 | 14.4 | 0.9 | -9.2 | 1
COC(=O)c1ccccc1NC(=O)COC(=O)c1cccnc1 | 0.6 | 18.7 | 8.4 | 49.5 | 40.4 | 0.5
CSc1ccc(S(=O)(=O)Nc2ccc(F)cc2)cc1 | 0.1 | -4.4 | 4.6 | 100.1* | 92.4* | 0
CCOc1ccccc1N1CC(C(=O)Nc2ccc(C(=O)O)cc2)CC1=O (configuration not stated) | 1 | 17.7 | -5.8 | 3.9 | 2.8 | 1
CCCOc1ccc(/C(O)=C2\C(=O)C(=O)N(CCCOC)C23C(=O)N(C)c2ccccc23)cc1 (configuration not stated) | 1.1 | -4.7 | -2.3 | -2.2 | -11.8 | 1
Cc1nc(N)sc1-c1csc(Nc2ccccc2)n1 | 0.2 | 0.5 | 7.3 | 85.0* | 83.1* | 0.2
CO/N=C/c1ccc(N2CCN(C(=O)c3ccc(Cl)cc3Cl)CC2)c([N+](=O)[O-])c1 | 0.7 | -2.6 | 19.1 | 26.2 | 30.0 | 0.7
COc1ccccc1-n1c(C)cc(C=O)c1C | 0.5 | 0.2 | 6.4 | 24.3 | 54.4* | 0.8
COCCNC(=S)NC1CC2CCCC(C1)N2Cc1ccco1 (configuration not stated) | 0.8 | -2.9 | -11.2 | 45.6 | 17.1 | 0.5
COc1cc(S(=O)(=O)NCc2cccnc2)c(OC)cc1Br | 0.9 | -1.3 | 3.3 | 14.2 | 12.5 | 0.9
Cc1ccc(N=Cc2sc(O)c3ccccc23)c(C)c1 | 0.4 | -0.8 | -3.3 | 40.8 | 62.7* | 0.6
Cc1c(NC(=O)CSc2nccn2C)c(=O)n(-c2ccccc2)n1C | 1.1 | -4.2 | 6.1 | -5.7 | -9.1 | 1.1
CN(C)c1ccc(NC(=O)CSc2nc(N)c(C(=O)Nc3ccc(N(C)C)cc3)s2)cc1 | 0.7 | -2.2 | -3.1 | 27.9 | 33.2 | 0.7
CCn1c(=O)c2cc(S(=O)(=O)NCCOc3ccccc3)ccc2n(CC)c1=O | 0.7 | -2.2 | -4.0 | -6.3 | 34.8 | 1.1
COC(=O)c1ccc2ccn(CC(=O)NC(C)C)c2c1 | 0.7 | 7.0 | 14.0 | 43.9 | 27.1 | 0.6
O=C(COC(=O)c1cc[n+]([O-])cc1)Nc1ccc2c(c1)OCCO2 | 0.9 | -3.8 | -0.6 | 5.0 | 8.7 | 0.9
Cc1cc(O)cc(O)c1-c1onc(C(F)(F)F)c1-c1cscn1 | 0.8 | -8.7 | 0.3 | 79.8* | 16.8 | 0.2
O=C(COC(=O)c1ccncc1)Nc1cc(Cl)c(Cl)cc1Cl | 0.1 | -2.9 | 2.3 | 97.5* | 88.2* | 0
CCOCc1cn(CC(=O)c2ccc(Cl)cc2)c(C)nc1=N | 1.2 | 1.6 | 17.7 | -13.0 | -24.3 | 1.1
Cc1ccc(N2CCN(CCc3nc4cc(NS(C)(=O)=O)ccc4n3C)CC2)cc1 | 1.3 | -5.5 | -7.0 | 4.6 | -31.8 | 1
O=C(c1ccccc1)c1ccc2ccccc2n1 | 1.3 | -2.5 | -0.8 | 69.3* | -31.0 | 0.3
O=c1cnn(-c2ccccc2)c(-c2ccccc2)c1 | 0.7 | 13.2 | 13.9 | -1.9 | 30.7 | 1
O=C(CSc1nnnn1C1CCCC1)NCc1ccc2c(c1)OCO2 | 0.4 | 2.0 | 9.0 | 36.1 | 60.9* | 0.6
SMILES | CYP2C9 act | PostGolgi yeast | PostGolgi ctrl | CYP2C19 inhib | CYP2C9 inhib | CYP2C19 activ
CN1c2ccccc2-c2nc3ccccc3n2C1c1ccncc1 (configuration not stated) | 0 | -3.7 | 14.7 | 95.8* | 95.1* | 0
O=[N+]([O-])c1cc(-c2cnc3ccccc3n2)ccc1Oc1ccc(F)cc1 | 0.7 | -0.2 | 14.9 | 12.5 | 31.8 | 0.9
CC(=O)Nc1nc2cc3c(cc2s1)OCO3 | 0.7 | 5.2 | 11.4 | 64.4* | 28.3 | 0.4
CC(=O)N1CN(CCCn2ccnc2)Cc2c1sc1c2CCCC1 | 0 | -11.9 | -4.6 | 94.2* | 95.6* | 0.1
CCCCN(CC)S(=O)(=O)c1ccccc1 | 1.1 | 7.1 | -2.8 | 81.0* | -12.3 | 0.2
COc1ccc(N(CC(=O)N2CCc3ccccc32)S(=O)(=O)c2c(C)nn(C)c2C)cc1 | 0.4 | -5.6 | 10.9 | 25.6 | 59.7* | 0.7
CCn1c(SCC(=O)NCc2cccs2)nnc1-c1ccncc1 | 0.8 | 6.4 | 14.6 | 43.7 | 17.5 | 0.6
O=C(NNC(=S)Nc1ccccc1)c1ccncc1 | 0.3 | -4.5 | 13.6 | 69.5* | 69.2* | 0.3
COC(CNC(=O)C1CC(=O)N(CCc2ccccc2)C1)OC (configuration not stated) | 1 | -4.8 | 9.1 | -6.7 | -1.9 | 1.1
CCOC(=O)c1nnn(-c2nonc2-n2cccc2)c1CCl | 0.3 | -1.3 | 17.0 | 22.8 | 68.2* | 0.8
Cc1ccc(SC(C)C(=O)Nc2ncn[nH]2)cc1 (configuration not stated) | 0.7 | 41.6* | -4.2 | 24.6 | 28.3 | 0.8
CC(C)NC(=O)c1cnc(Sc2ncc(C(F)(F)F)cc2Cl)n1C | 2.1* | -1.9 | 8.6 | 25.2 | -109.0 | 0.7
O=C(CC(c1ccc(F)cc1)c1ccco1)N1CCCC1 (configuration not stated) | 0.8 | 5.2 | 14.6 | 77.7* | 17.1 | 0.2
COc1ccc(/C=N/NC(=O)c2ccccc2O)cc1Cn1cc(Cl)cn1 | 0.5 | -8.4 | 2.6 | 10.6 | 50.8* | 0.9
CCC1(CC)C(=O)N(C)C(=O)NC1=NCc1ccccc1 | 0.9 | -2.7 | -2.8 | 11.5 | 14.8 | 0.9
C=CCn1c(=O)n(CCOC)c(=O)c2sc3ccccc3c21 | 0.9 | 6.8 | -7.3 | 11.0 | 10.8 | 0.9
Cc1ccc(CSc2nc3c(c(=O)[nH]2)C(c2ccncc2)C2=C(CCCC2=O)N3)cc1 (configuration not stated) | 0.1 | -18.6 | 0.1 | 93.8* | 94.6* | 0.1
O=C(O)c1cc(-c2ccc(Cl)cc2)n[nH]1 | 1.1 | 12.0 | -3.5 | -10.4 | -9.0 | 1.1
Cc1ccccc1-n1c(=O)c2c(n3cnnc13)-c1ccccc1CC21CCCCC1 | 1 | -1.9 | 19.2 | -9.2 | -4.2 | 1.1
CCN(CC)S(=O)(=O)c1cc([N+](=O)[O-])ccc1NNC(=O)Nc1ccccc1OC | 0.4 | -2.4 | 9.9 | 50.8* | 63.0* | 0.5
COc1ccc(NS(=O)(=O)c2ccc3oc4ccccc4c3c2)cn1 | 0 | -3.1 | 47.0* | 96.0* | 99.1* | 0
O=C(c1cccs1)[C@@H]1[C@@H]2C(=O)N(Cc3ccc4c(c3)OCO4)C(=O)[C@@H]2C2c3ccccc3C=CN21 (some centres not stated) | 0.4 | -6.8 | 10.3 | 30.1 | 63.9* | 0.7
COc1ccc(NC(=O)N2CCN(c3nc(-c4cccc(OC)c4)cs3)CC2)cc1 | . | -16.9 | 41.5* | . | . | .
CCCCOCP(=O)(CCCC)COCCCC | 1 | -6.7 | -0.9 | 13.1 | 0.2 | 0.9
Cc1cc(C)c(S(C)(=O)=O)c(Oc2cccc(Cl)c2)n1 | 0.9 | 31.8* | 3.5 | 14.3 | 12.4 | 0.9

Source: PubChem (several laboratories)
